Source: PubChem BioAssay
Beta apoptosis – beta cell apoptosis inhibition | AID 435005 | INS-1E cytokine-induced death, ATP luminescence, 48 h; percent of positive-control rescue, neutral wells zero | protection from apoptosis, % (test concentration not listed) | 300,000 compounds, 0.8% hits;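 active = Every replicate reaches about 75%, or at least half do and their mean reaches it too, limit read from the data; inconclusive = At least half of replicates reach the limit but their mean does not; inactive = Under half of replicates reach the limit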;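 also: higher means more ATP so stronger rescue from cytokine killing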
Bfl-1 A1 inh – inhibitors of the anti-apoptotic protein A1, read as caspase activation; 330,000 compounds, 0.066% hits; MEF A1-2A-BIM cells, Caspase-Glo 3/7 luminescence, 3 h; percent of clofoctol response, vehicle zero; caspase activation, % (concentration not given with the values);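 active = over half of replicate activation scores above 10%, or exactly half above 10 with the replicate mean above 10; inconclusive = replicate mean below 10 yet half the replicates above 10; inactive = over half of replicates below 10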
aSyn UTR inh – 5' untranslated region of α-synuclein, MLPCN primary screen. alpha-synuclein 5'UTR reporter, inhibitor activity. inhibition, % (tested at 7.5 µM). 300,000 compounds, 0.82% hits. AID 1813; in the data active = inhibition above about 60%; inconclusive = no clear call, values can overlap the other calls;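 also: H4 neuroglioblastoma cells stably carrying SNCA 5'UTR luciferase fusion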
CSC inhib – cancer stem cell inhibition | 300,000 compounds, 1.1% hits | inhibition, % at 7.5 µM | cancer stem cell-like cells viability, luminescence; in the data active = inhibition above about 75%; inconclusive = no clear call, values can overlap the other calls; tested in HMLE shEcad cells
Mdm2-MdmX inh – human Mdm2/MdmX binding inhibition; inhibition, % at 8 µM; 330,000 compounds, 3% hits; O15151+Q00987; SaOS-2 split-luciferase Mdm2/MdmX complementation, luminescence;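 active = inhibition of at least 50% at 8 µM in the primary screen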
Target sequence (O15151 whole entry, looked up): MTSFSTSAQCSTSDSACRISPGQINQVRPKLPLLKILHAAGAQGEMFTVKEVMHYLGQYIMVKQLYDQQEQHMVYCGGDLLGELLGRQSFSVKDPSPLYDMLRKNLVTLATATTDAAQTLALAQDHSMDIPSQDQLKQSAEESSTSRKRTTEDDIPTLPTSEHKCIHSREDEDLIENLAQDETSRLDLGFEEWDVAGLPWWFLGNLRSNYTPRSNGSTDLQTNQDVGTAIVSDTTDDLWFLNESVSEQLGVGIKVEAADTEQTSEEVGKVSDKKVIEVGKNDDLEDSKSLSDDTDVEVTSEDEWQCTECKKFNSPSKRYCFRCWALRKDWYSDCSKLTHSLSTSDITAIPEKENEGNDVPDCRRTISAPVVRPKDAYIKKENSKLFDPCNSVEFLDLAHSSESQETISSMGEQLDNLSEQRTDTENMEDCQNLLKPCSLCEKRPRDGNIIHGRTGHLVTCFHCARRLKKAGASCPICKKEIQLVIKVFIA
Target sequence (Q00987 whole entry, looked up): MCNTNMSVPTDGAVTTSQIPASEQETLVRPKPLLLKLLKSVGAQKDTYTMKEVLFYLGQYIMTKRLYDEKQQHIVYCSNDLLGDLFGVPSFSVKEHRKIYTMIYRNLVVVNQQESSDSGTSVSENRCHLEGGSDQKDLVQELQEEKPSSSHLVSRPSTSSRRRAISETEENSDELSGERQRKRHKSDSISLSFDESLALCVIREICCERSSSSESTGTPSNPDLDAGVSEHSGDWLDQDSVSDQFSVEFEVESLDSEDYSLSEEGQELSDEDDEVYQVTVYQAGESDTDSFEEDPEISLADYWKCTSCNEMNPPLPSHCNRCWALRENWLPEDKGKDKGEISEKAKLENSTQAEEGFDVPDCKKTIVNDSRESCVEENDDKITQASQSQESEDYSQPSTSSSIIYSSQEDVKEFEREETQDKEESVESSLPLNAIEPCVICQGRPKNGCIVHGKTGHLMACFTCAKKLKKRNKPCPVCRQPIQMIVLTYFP
Mdm2-MdmX conf – confirmation of human Mdm2/MdmX interaction inhibitors. inhibition, % at 8 µM. Mdm2-MdmX binding, luminescent assay. shares compounds with Mdm2-MdmX inh. 10,000 compounds, 55% hits; in the data active = inhibition above about 40%
Full FLuc ctr – inhibits full-length luciferase, flagging false Mdm2/MdmX hits; shares compounds with Mdm2-MdmX inh; SaOS-2 full-length luciferase counterscreen, luminescence; inhibition, % at 8 µM; 6,200 compounds, 77% hits; AID 504607;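 active = mean inhibition at 8 µM reaching about 37%, which flags the compound as non-specific, limit read from the data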;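 also: p53-null SaOS-2 cells with luciferase driven by a doxycycline-inducible promoter; compound on cells about two nights before reading with doxycycline added after day one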
Hits are given with their value; . = inactive; ? = inconclusive; / = no result shown. Sampled rows, rich in hits. Any-hit rate of the full collection: about 4.1%.

SMILES	Beta apoptosis	Bfl-1 A1 inh	aSyn UTR inh	CSC inhib	Mdm2-MdmX inh	Mdm2-MdmX conf	Full FLuc ctr
CN(c1ncnc(N)c1[N+](=O)[O-])C1CCCCC1	.	.	.	.	80	82	51
Cc1nc2c(sc(=S)n2Cc2ccco2)c(=O)n1CC(=O)Nc1ccc(F)cc1	.	.	.	.	52.3	.	/
Cc1cc(Br)ccc1NC(=O)CN(C)C(=O)C1=COCCO1	.	.	/	.	.	/	/
COc1ccc(C23CC4CC(CC(C(=O)O)(C4)C2)C3)c(F)c1	.	.	.	.	.	/	/
OCCN1CCN(c2nc(-c3ccccc3)nc3c2oc2ccccc23)CC1	.	?	.	.	54	.	54
CC1CCC(NC(=O)CCCn2sc3ccccc3c2=O)CC1 (stereo not given)	.	.	.	.	.	/	/
COc1ccc(/C=N\NC(=O)c2cccc(F)c2)cc1COc1ccccc1	.	.	88	.	58	64	75
COc1cc(OC)c(OC)cc1CNC(=O)CCN1C(=O)c2cccc([N+](=O)[O-])c2C1=O	.	.	.	.	.	/	/
CC(C)(C)OC(=O)NCc1ccc(NC(=O)c2nc[nH]c2C(=O)NCCCNC(=O)c2[nH]cnc2C(=O)Nc2ccc(CNC(=O)OC(C)(C)C)cc2)cc1	.	.	/	114	86	.	/
Cc1cc(C)n(CCCN2CCC(C(=O)Nc3cccc(-c4cccc(F)c4)c3)CC2)n1	.	.	.	.	58.0	55.6	74.2
Cc1cc(C2(c3ccc(O)c(C)c3)C(=O)Nc3ccccc32)ccc1O	.	.	.	?	57	.	/
COc1ccc(CN(C)CC(=O)Nc2cccc(S(=O)(=O)N(C)c3ccccc3)c2)c(OC)c1	.	.	/	.	.	/	/
O=C(CSc1ccccn1)Nc1nonc1[N+](=O)[O-]	/	/	.	/	95	80	.
COC(=O)c1ccccc1NC(=O)c1cc(-c2cccs2)on1	.	.	.	.	60.4	.	/
Cc1cccc(C)c1NC(=O)Cn1nnc(-c2ccc(N3CCOCC3)cc2)n1	.	.	.	/	70	.	/
COc1ccc(C2/C(=C(/O)c3ccc(C)cc3)C(=O)C(=O)N2C)c(OC)c1 (stereo not given)	.	.	.	.	.	/	/
CCOC(=O)NN=C1c2ccccc2-c2ccccc21	.	.	.	.	.	/	/
OC(COc1ccc(CNCCc2ccccc2F)cc1)CN1CCCCC1 (stereo not given)	.	.	.	102.6	54.8	40.4	54.4
CC1CCCCC1NC(=O)C1CCCN(S(=O)(=O)c2ccc(-n3cnnn3)cc2)C1 (stereo not given)	.	.	.	.	.	/	/
NC(=O)c1ccsc1NC(=O)COC(=O)c1ccc([N+](=O)[O-])o1	.	.	/	/	.	/	/
COc1cc(/C=C/c2ccc3cccc(O)c3n2)ccc1O	.	.	.	75.3	99.7	.	/
N#CC(C#N)=C1C=CC=CN1/C(=C\c1ccco1)C(=O)c1ccccc1	?	.	/	.	/	/	/
CC(C)(C)S(=O)(=O)c1nc2ccccc2s1	.	.	.	/	.	/	/
COc1ccc(-c2cc(C(F)(F)F)nc(S(=O)(=O)CCCC(=O)Nc3cc(C)on3)n2)cc1OC	/	/	.	/	/	/	/
O=C(c1ccccc1)c1ccc(OCC(O)CN2CCCCC2)cc1 (stereo not given)	.	.	.	.	.	/	/
SMILES	Beta apoptosis	Bfl-1 A1 inh	aSyn UTR inh	CSC inhib	Mdm2-MdmX inh	Mdm2-MdmX conf	Full FLuc ctr
CCN(CC)CCNC(=O)c1ccc(NC(=O)c2cn(-c3ccccc3)nc2-c2cccs2)cc1	78.5	.	.	.	98.2	63.7	52.7
O=C(CN1C(=O)S/C(=C\C=C\c2ccccc2)C1=O)Nc1ccc(O)cc1	.	.	.	79	78	42	81
O=C(O)c1nn(CCOc2cccc(Cl)c2)c(=O)c2ccccc12	.	.	.	.	.	/	/
O=C(COC(=O)C1CC1)NCCc1ccc(Cl)cc1	/	/	/	/	.	/	/
CCc1ccc(Nc2cc(=O)n(C3CCCCC3)c(=O)[nH]2)cc1	.	.	.	.	.	/	/
CCc1ccc(C(C(=O)NC2CCCC2)N(C(=O)/C=C/C(=O)Nc2cc(C)on2)c2ccccc2C)cc1 (stereo not given)	.	.	.	.	77	75	59
CCN(CC)S(=O)(=O)c1ccc(C(=O)Nc2nnc(CSC)o2)cc1	.	.	.	.	.	/	/
Cc1c(C)c2c(OCC(=O)N3CCC(C(=O)O)CC3)cc3c(c2oc1=O)CCC(C)(C)O3	.	.	.	.	.	/	/
CCN(CC)C(=O)[C@H]1CC(CC(=O)NCC23CC4CC(CC(C4)C2)C3)C(=O)N2CCc3c([nH]c4ccc(OC)cc34)[C@]12C (stereo not given in full)	/	/	/	/	64	.	/
Cc1cc(-c2ccc(S(=O)(=O)N3CCN(c4cccc(C)c4C)CC3)s2)on1	.	.	.	.	.	/	/
Cc1ccc(N=c2c([N+](=O)[O-])nn(-c3ccc4c(c3)OCCO4)n2O)c(Cl)c1	.	.	.	.	.	/	/
COc1cc(F)cc(-c2ccc3c(c2)c(-c2cccs2)c(-c2cc(OC)cc(OC)c2)n3C)c1	.	.	/	?	54	55	57
CC(=O)c1ccc(Oc2ncnc(N)c2[N+](=O)[O-])cc1	.	.	.	.	60	60	45
Cc1cc(NC(=O)CSc2nc3ccccc3c(=O)n2C(C)c2ccccc2)no1 (stereo not given)	.	.	.	.	72	.	/
CCCCN(CCCC)CCNC(=O)c1cn(CC)c2ccc(S(=O)(=O)N3CCc4ccccc4C3)cc2c1=O	.	.	.	.	72	.	/
CCOC(=O)C1(CC)NC(c2ccc(OC)c(OC)c2)C2C(=O)N(c3cccc(C(C)=O)c3)C(=O)C21 (stereo not given)	.	.	.	.	.	/	/
Cc1cccc(OCc2nnc(SCc3nc4ccccc4c(=O)[nH]3)o2)c1	.	.	.	.	.	/	/
Cc1cc(/C=N/n2cnnc2)c(C)n1-c1ccc(Cl)cc1	.	.	.	.	.	/	/
Cc1cc(/C=N/n2cnnc2)c(C)n1-c1ccc(OCc2ccc(Cl)cc2Cl)cc1	113	.	113	103	74	.	/
COc1ccccc1-c1cc(C(F)(F)F)nc(S(=O)(=O)CCCC(=O)Nc2cc(C)on2)n1	.	.	.	.	100.5	99.2	.
Clc1cccc2c1Sc1ccccc1CC2N1CCNCC1 (stereo not given)	.	.	.	.	66.0	73.1	47.0
COCCNC(=O)C1CCC(CNS(=O)(=O)c2c(C)cc(C)cc2C)CC1 (stereo not given)	.	.	.	.	.	/	/
COC(=O)[C@H](Cc1ccccc1)NC(=O)Cn1ccc(NC(=O)OCc2ccccc2)nc1=O	.	.	/	.	.	/	/
O=C(NCCc1ccccc1F)c1ccc2c(c1)OCCO2	.	.	108	.	89	92	49
O=C(Nc1ccc([N+](=O)[O-])cc1)c1ccc(S(=O)(=O)N2CCCC2)cc1	.	.	.	.	.	/	/
CC1CCC(C(C)C)C(OC(=O)Cn2c(-c3ccc(F)cc3)[n+](C)c3ccccc32)C1 (stereo not given)	105	.	/	.	89	93	57
CCOC(=O)c1c(-c2ccc(OC)cc2)csc1NC(=O)COc1ccc2c(C)cc(=O)oc2c1	.	.	.	.	61	.	/
